Records with an inconclusive call do not appear. Calls of active or inactive are those of the source. Unless noted, calls come from the whole dose curve; as a rule, active = well fitted curve in the direction sought with a large enough effect; inconclusive = small, poorly fitted or top-dose-only effect, or another doubt; inactive = no such curve, though single readings can be large; an effect the other way counts as inactive or inconclusive.

The target in assay [1] is 3',5'-cyclic-AMP phosphodiesterase 4B (Homo sapiens) (UniProt Q07343). The assay is described as follows: qHTS Assay for Inhibitors of PDE-IV (AID 607; active = well fitted activation curve with a large enough effect in the main read-out, with a control signal flat, not every such curve was filed as active). The conditions noted are these: HEK293 ACTOne CNG channel cells, membrane potential fluorescence; series mostly up to 22.9 µM. The method in brief:
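Cell-based read-out of cAMP via a modified cyclic nucleotide-gated channel and membrane potential dye (535/590 nm) in HEK293 cells expressing PDE4 endogenously. Compounds tested up to 22.9 uM final; 100 uM RO 20-1724 reference.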

For assay [2], the target named is Cytochrome P450 3A4 (Homo sapiens) (UniProt P08684). Briefly: qHTS Assay for Activators of Cytochrome P450 3A4 (AID 885). Note: nearly all actives have a fitted effect of over 65% in size. The conditions noted are these: recombinant CYP3A4, Luciferin-PPXE luminescence, 60 min; series mostly up to 57.1 µM. The procedure, abridged: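 Luminescent readout of luciferin formed from 25 uM Luciferin-PPXE (KM level) by 20 nM CYP3A4 in 200 mM KPO4, with 60 min NADPH-driven reaction at room temperature after 10 min compound exposure. Ketoconazole (57 uM) defined 100% inhibition.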

For assay [3], the target named is Cytochrome P450 2C19 (Homo sapiens) (UniProt P33261). Briefly: qHTS Assay for Inhibitors and Substrates of Cytochrome P450 2C19 (AID 899). Note: potency is the fitted concentration of half-maximal effect; nearly all actives have a fitted effect of over 60% in size. The conditions noted are these: recombinant CYP2C19, luciferin-H EGE luminescence; series mostly up to 57.1 µM. The method in brief: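 5nM enzyme + 10uM Luciferin-H EGE (=KM), 50mM KPO4; cpd pin-transferred, 10 min 37C; NADPH regen, 60 min 37C; stopped w/ luciferin detection reagent, 20 min; luminescence. Normalized to 57uM ketoconazole (AC100).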

Assay [4] deals with Cytochrome P450 3A4 (Homo sapiens) (UniProt P08684). Briefly: qHTS Assay for Inhibitors and Substrates of Cytochrome P450 3A4 (AID 884). Note: potency is the fitted concentration of half-maximal effect; nearly all actives have a fitted effect of over 50% in size. To be noted: recombinant CYP3A4, Luciferin-PPXE luminescence; series mostly up to 57.1 µM. The procedure, abridged: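 Luminescent readout of luciferin produced by CYP3A4 (20 nM) dealkylation of Luciferin-PPXE, 25 uM (its KM). NADPH-driven reaction ran 60 min at RT after 10 min compound preincubation; data scaled to 57 uM ketoconazole as 100% inhibition.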

Assay [5] deals with Mitogen-activated protein kinase 10 (Mus musculus) (UniProt Q61831). Briefly: JNK3 AlphaScreen Assay (AID 530; active = well fitted curve in either direction with a large enough effect, not every such curve was filed as active;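 note: kinase came from lysate of stimulated human HepG2 cells; signal reports phosphorylation of biotinylated GST-cJun 1-79 at Ser73 with 10 µM ATP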). To be noted: JNK3 lysate, c-Jun phosphorylation; series mostly up to 57.1 µM. The procedure, abridged:
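qHTS titrations with 15 min compound pre-incubation before adding ATP (10 uM final). Read-out: AlphaScreen of Ser73-phosphorylated biotin-GST-cJun using HepG2 lysate JNK3 activated by IL-1β and TNFα.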

Assay [6] has as its target Cytochrome P450 2C9 (Homo sapiens) (UniProt P11712). Briefly: qHTS Assay for Inhibitors and Substrates of Cytochrome P450 2C9 (AID 883). Note: potency is the fitted concentration of half-maximal effect; nearly all actives have a fitted effect of over 60% in size. To be noted: recombinant CYP2C9, luciferin-H luminescence, 60 min; series mostly up to 57.1 µM. The procedure, abridged:
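Inhibition of CYP2C9 is scored as loss of luminescence, with 57uM sulphaphenazole defining 100% inhibition. Substrate Luciferin-H is used at 100uM, equal to its KM; enzyme at 10nM in 25mM KPO4, 60 min at 37C with NADPH regeneration.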

Assay [7] addresses Cytochrome P450 2D6 (Homo sapiens) (UniProt P10635). Briefly: qHTS Assay for Inhibitors and Substrates of Cytochrome P450 2D6 (AID 891). Note: potency is the fitted concentration of half-maximal effect; nearly all actives have a fitted effect of over 60% in size. To be noted: recombinant CYP2D6, luciferin-ME EGE luminescence; series mostly up to 57.1 µM. The procedure, abridged:
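Luminescent read-out of luciferin formed by 5 nM human CYP2D6 demethylating 30 uM Luciferin-ME EGE (Km level) over 60 min at room temperature after NADPH regeneration addition. Data normalized to full inhibition by 1.43 uM quinidine.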

Sequence of Cytochrome P450 3A4 (Homo sapiens) (P08684 whole entry, looked up): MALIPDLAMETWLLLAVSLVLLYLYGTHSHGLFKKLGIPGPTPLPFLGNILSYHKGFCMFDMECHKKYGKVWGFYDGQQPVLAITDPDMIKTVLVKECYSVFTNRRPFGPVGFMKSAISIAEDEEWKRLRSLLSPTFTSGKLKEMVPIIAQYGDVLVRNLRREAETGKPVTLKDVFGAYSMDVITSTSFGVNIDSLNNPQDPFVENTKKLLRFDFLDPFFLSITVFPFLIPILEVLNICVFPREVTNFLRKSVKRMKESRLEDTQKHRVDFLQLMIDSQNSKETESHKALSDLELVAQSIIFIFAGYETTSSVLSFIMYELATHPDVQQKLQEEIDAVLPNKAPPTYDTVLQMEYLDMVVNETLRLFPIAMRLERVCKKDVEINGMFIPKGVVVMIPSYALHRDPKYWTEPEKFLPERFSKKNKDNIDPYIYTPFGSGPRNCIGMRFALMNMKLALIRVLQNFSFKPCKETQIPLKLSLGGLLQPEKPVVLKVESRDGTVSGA
Sequence of Cytochrome P450 2C19 (Homo sapiens) (P33261 whole entry, looked up): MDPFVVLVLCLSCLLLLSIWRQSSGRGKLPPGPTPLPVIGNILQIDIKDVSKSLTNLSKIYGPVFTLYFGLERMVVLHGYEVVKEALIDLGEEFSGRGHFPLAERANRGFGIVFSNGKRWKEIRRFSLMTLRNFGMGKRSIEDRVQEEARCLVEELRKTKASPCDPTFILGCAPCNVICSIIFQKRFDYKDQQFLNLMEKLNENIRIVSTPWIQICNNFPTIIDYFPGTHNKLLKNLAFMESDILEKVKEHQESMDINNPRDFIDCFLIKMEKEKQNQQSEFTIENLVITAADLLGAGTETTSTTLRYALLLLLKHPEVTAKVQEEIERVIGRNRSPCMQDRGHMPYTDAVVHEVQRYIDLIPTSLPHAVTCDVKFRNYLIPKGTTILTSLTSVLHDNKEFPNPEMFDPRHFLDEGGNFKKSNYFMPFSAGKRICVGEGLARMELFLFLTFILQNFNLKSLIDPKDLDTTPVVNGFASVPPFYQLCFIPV
Sequence of 3',5'-cyclic-AMP phosphodiesterase 4B (Homo sapiens) (Q07343 whole entry, looked up): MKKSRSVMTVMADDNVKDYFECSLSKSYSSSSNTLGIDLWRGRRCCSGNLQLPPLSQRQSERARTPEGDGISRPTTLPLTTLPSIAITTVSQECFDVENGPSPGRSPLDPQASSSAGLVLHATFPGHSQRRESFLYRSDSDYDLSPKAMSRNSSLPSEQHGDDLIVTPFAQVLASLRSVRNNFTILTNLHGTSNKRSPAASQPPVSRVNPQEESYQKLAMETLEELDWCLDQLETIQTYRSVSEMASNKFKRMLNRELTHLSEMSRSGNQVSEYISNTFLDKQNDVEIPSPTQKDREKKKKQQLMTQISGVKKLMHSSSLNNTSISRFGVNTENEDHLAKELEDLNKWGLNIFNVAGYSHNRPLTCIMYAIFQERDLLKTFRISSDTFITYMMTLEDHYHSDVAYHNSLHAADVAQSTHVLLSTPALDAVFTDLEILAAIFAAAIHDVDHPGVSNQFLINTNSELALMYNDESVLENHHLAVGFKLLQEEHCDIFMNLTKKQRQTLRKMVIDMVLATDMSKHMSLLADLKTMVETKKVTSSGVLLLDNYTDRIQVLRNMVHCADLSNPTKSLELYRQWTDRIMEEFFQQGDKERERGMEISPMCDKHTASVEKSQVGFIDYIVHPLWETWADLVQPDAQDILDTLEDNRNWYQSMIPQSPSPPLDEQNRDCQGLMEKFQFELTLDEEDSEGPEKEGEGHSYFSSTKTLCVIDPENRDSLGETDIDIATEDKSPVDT
Sequence of Cytochrome P450 2C9 (Homo sapiens) (P11712 whole entry, looked up): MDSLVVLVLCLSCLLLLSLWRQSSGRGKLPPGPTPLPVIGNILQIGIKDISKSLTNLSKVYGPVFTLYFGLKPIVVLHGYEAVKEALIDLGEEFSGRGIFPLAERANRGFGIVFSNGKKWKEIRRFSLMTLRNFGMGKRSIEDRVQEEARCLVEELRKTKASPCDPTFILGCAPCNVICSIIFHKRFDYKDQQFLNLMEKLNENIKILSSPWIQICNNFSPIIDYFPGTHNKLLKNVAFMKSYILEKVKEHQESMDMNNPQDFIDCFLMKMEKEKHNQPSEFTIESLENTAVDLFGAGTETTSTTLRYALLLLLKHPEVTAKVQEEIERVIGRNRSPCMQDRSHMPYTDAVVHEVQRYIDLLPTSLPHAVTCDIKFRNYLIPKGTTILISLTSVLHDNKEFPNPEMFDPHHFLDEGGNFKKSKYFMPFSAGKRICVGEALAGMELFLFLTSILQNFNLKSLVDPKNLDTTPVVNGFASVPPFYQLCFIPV
Sequence of Cytochrome P450 2D6 (Homo sapiens) (P10635 whole entry, looked up): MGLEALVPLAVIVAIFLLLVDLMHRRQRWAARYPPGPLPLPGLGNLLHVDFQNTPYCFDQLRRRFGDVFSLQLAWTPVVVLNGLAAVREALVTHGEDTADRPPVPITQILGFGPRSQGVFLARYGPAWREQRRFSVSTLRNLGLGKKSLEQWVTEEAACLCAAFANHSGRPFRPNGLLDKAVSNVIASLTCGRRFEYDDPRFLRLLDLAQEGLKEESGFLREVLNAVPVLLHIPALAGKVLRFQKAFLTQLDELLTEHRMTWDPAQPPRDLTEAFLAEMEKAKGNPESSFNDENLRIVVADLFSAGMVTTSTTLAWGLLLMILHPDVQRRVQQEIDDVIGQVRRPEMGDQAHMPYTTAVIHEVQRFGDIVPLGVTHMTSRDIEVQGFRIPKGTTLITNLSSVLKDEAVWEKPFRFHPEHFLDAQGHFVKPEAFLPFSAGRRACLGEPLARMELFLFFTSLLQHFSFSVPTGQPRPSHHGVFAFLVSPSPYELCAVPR

In the case of `CCCC/C=C/C(NC(=O)Oc1cccc(C(F)(F)F)c1)c1ccccc1` (configuration not stated), the Potency result in assay [1] and in assay [2] was “inactive” throughout. Besides, in assay [3], the Potency is 3160 nM (active).

For `CCCC[C@@H]1C[C@H]1C(NC(=O)c1ccccc1)c1ccc(Cl)cc1` (some centres not stated), the Potency in assay [4] was 3980 nM (active); in assay [3], 631 nM (active). For the same compound, the Potency result in assay [2] is “inactive”.

For `COC(=O)[C@H]1C[C@@H]1[C@H](NS(=O)(=O)c1ccc(-c2ccccc2)cc1)c1ccccc1`, the Potency result in assay [5] was “inactive”.

Take `Cc1cc(C(=O)N[C@H](c2ccccc2)[C@@]2(C)C[C@@H]2[C@@H](C)C(=O)Nc2ccc3ccccc3c2)n(C)n1`: the Potency result in assay [5] and in assay [2] was “inactive” each time. Besides, the Potency in assay [6] is 7940 nM (active); in assay [4] it was 794 nM (active); in assay [7] it was 39.8 nM (active).
